Screening data (PubChem BioAssay)
Only some compounds are listed: those with a hit (about 6.7% of all), similar ones and a draw of the others.
T cruzi growth = blocks T. cruzi growth in NIH3T3 culture; T. cruzi beta-gal in NIH3T3, GalScreen luminescence, 90 h; inhibition, % at 8.34 µM; actives 5.9% (n = 77,000); AID 624255;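 active = mean inhibition above about 93%, with at least 55% of replicates each passing it, limit read from the data, passing the limit was not always enough; inconclusive = only one of those two conditions holds; inactive = neither condition holds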
Pf Dd2 inh = inhibitors of Plasmodium falciparum Dd2 growth | P. falciparum Dd2 growth, SYBR Green, 72 h; hits give low values | activity change, % at 10 µM | actives 2.3% (n = 94,000); in the data active = activity change below about -80%; inconclusive = no clear call, values can overlap the other calls
C diff growth = inhibitors of Clostridium difficile growth; Clostridium difficile clinical isolate growth, OD600, 24 h; hits give low values; growth activity, negative = inhibition, % at 16 µg/mL (by protocol); actives 0.25% (n = 86,000); AID 1259249;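 active = mean growth activity at or below -80% and every replicate also at or below -80%; inconclusive = mean at or below -80% but some replicate above -80%; inactive = mean growth activity above -80%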;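 also: 0% = DMSO wells and -100% = levofloxacin 16 µg/mL wells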
Numbers without * were called inactive.

For COc1ccc(NC(=O)Nc2ccc3c(c2)C(=O)N([C@@H](C)CO)C[C@H](C)[C@@H](CN(C)S(=O)(=O)c2cccs2)O3)cc1 the results were T cruzi growth -18, Pf Dd2 inh 14 and C diff growth -5.
Screening COc1ccc2c3c([nH]c2c1)[C@@H](CO)N(Cc1cc(F)ccc1F)CC31CCN(C(=O)CN(C)C)CC1 returned Pf Dd2 inh -85* and C diff growth 6.
`Cc1ccc(S(=O)(=O)Nc2ccc3c(c2)C(=O)N([C@H](C)CO)C[C@@H](C)[C@H](CN(C)C(=O)Nc2cccc4ccccc24)OCCCC[C@@H](C)O3)cc1` gave T cruzi growth 83, Pf Dd2 inh -67 and C diff growth -4.
`C[C@H]1CN([C@@H](C)CO)C(=O)c2cc(/C=C/c3ccccc3)cnc2O[C@@H]1CN(C)C(=O)c1cccc(F)c1` gave T cruzi growth 100, Pf Dd2 inh -83* and C diff growth 1.
`C[C@@H]1CCCCO[C@@H](CN(C)C(=O)C2CCCCC2)[C@H](C)CN([C@@H](C)CO)C(=O)c2cc(NC(=O)c3ccccc3)ccc2O1` gave T cruzi growth 14, Pf Dd2 inh -20 and C diff growth -2.
`O=C(C[C@@H]1C=C[C@@H](NS(=O)(=O)c2ccc(F)cc2)[C@H](CO)O1)NC1CCC1` gave Pf Dd2 inh 6 and C diff growth 0.
COc1cc(CN2CC3(CN(C(C)=O)C3)c3c([nH]c4cc(OC)ccc34)[C@@H]2CO)cc(OC)c1 was read as Pf Dd2 inh 16.
`COc1ccc(S(=O)(=O)N[C@@H]2CC[C@H](CCn3cc(-c4ccccc4F)nn3)O[C@@H]2CO)cc1` gave T cruzi growth 12, Pf Dd2 inh -92* and C diff growth -1.
For C/C=C/c1ccc(C2[C@H]3CNC[C@@H]2N3Cc2ccc3c(c2)OCO3)cc1 (stereo partly specified) the results were Pf Dd2 inh -28 and C diff growth 6.
For COC(=O)[C@H]1[C@H](CO)[C@H]2Cn3c(ccc(-c4ccccc4)c3=O)[C@H]2N1Cc1cccc(F)c1 the results were T cruzi growth 87, Pf Dd2 inh -7 and C diff growth 3.
For CN1CCN(C(=O)C[C@@H]2CC[C@@H]3[C@H](COC[C@H](O)CN3Cc3cccc(F)c3)O2)CC1 the results were T cruzi growth 38 and C diff growth 3.
`COc1cccc(CNC(=O)C[C@H]2C=C[C@@H](NC(=O)C3CCC3)[C@@H](CO)O2)c1` gave T cruzi growth -35 and Pf Dd2 inh 31.
C[C@@H]1CN([C@@H](C)CO)C(=O)c2cc(NC(=O)Nc3ccccc3)ccc2O[C@@H](C)CCCCO[C@@H]1CN(C)C(=O)Nc1cccc2ccccc12 was read as T cruzi growth 24, Pf Dd2 inh -84* and C diff growth 4.
`C[C@@H]1CCCCO[C@H](CN(C)C(=O)Nc2ccc(C(F)(F)F)cc2)[C@@H](C)CN([C@@H](C)CO)C(=O)c2cc(NS(=O)(=O)c3ccccc3)ccc2O1` gave T cruzi growth 86, Pf Dd2 inh -84* and C diff growth 1.
Screening CO[C@@H](CN(C)C(=O)c1ccccc1F)[C@@H](C)CN([C@@H](C)CO)S(=O)(=O)c1ccc(C)cc1 returned T cruzi growth 35 and Pf Dd2 inh 9.
`CC(C)NC(=O)N(C)C[C@@H]1Oc2cc(C#Cc3cccc(F)c3)ccc2S(=O)(=O)N([C@@H](C)CO)C[C@@H]1C` gave T cruzi growth 92, Pf Dd2 inh -73 and C diff growth -12.
`C[C@@H]1CN([C@H](C)CO)C(=O)c2cc(NC(=O)c3ccccc3)ccc2O[C@@H](C)CCCCO[C@@H]1CN(C)S(=O)(=O)c1ccc(F)cc1` gave Pf Dd2 inh -85* and C diff growth 5.
Screening CO[C@@H]1CN(C)C(=O)c2cc(NC(=O)C3CC3)ccc2OC[C@H](C)N(Cc2ccncc2)C[C@H]1C returned T cruzi growth 81.
For C[C@@H]1CN([C@H](C)CO)C(=O)Cc2cc(NS(=O)(=O)c3cn(C)cn3)ccc2O[C@H]1CN(C)CC1CCCCC1 the results were T cruzi growth 14, Pf Dd2 inh 1 and C diff growth -2.
For C[C@@H]1CCCCO[C@H](CN(C)C(=O)Nc2ccc(C(F)(F)F)cc2)[C@@H](C)CN([C@H](C)CO)C(=O)c2cc(NC(=O)Cc3ccccc3)ccc2O1 the results were T cruzi growth 88, Pf Dd2 inh -88* and C diff growth 1.
Screening O=C(c1cccnc1)N1C[C@H]2[C@@H](c3ccccc31)[C@H](CO)N2Cc1ccc2c(c1)OCO2 returned T cruzi growth 35, Pf Dd2 inh 1 and C diff growth 6.
Screening CCNC(=O)C[C@@H]1CC[C@@H]2[C@H](COc3ccc(NC(=O)Cc4ccccc4)cc3C(=O)N2C)O1 returned T cruzi growth 11, Pf Dd2 inh 1 and C diff growth 2.
C[C@H](CO)N1C[C@H](C)[C@@H](CN(C)Cc2ccc(-c3ccccc3)cc2)Oc2c(NC(=O)c3ccc(-c4nccs4)cc3)cccc2C1=O was read as T cruzi growth 90, Pf Dd2 inh -86* and C diff growth 3.
For CC=Cc1ccc2n(c1=O)C[C@@H]1[C@@H](CO)[C@H](C(=O)NCCC)[C@H]2N1C(=O)C1CCC1 (mixture of isomers) the results were Pf Dd2 inh 4 and C diff growth -2.
C[C@@H]1CN([C@@H](C)CO)C(=O)Cc2cc(NC(=O)c3ccncc3)ccc2O[C@@H]1CN(C)Cc1ccc(C(=O)Nc2ccccc2N)cc1 was read as Pf Dd2 inh -85* and C diff growth 7.
C[C@@H]1CN([C@H](C)CO)C(=O)c2cc(NC(=O)c3ccccc3)ccc2O[C@@H](C)CCCCO[C@@H]1CN(C)C(=O)Nc1cccc2ccccc12 was read as T cruzi growth 62, Pf Dd2 inh -89* and C diff growth 8.
For COC(=O)[C@@H]1[C@@H](CO)[C@@H]2Cn3c(ccc(-c4ccccc4)c3=O)[C@@H]2N1CC1CCCCC1 the results were T cruzi growth 23, Pf Dd2 inh -9 and C diff growth 36.
`C[C@H]1CN([C@@H](C)CO)S(=O)(=O)c2ccc(Br)cc2O[C@@H]1CN(C)S(=O)(=O)c1ccc(F)cc1` gave T cruzi growth 90 and Pf Dd2 inh 1.
CCC(=O)N(C)C[C@H]1Oc2cc(C#Cc3ccccn3)ccc2S(=O)(=O)N([C@H](C)CO)C[C@H]1C was read as T cruzi growth -7 and C diff growth -1.
`Cc1ccc(S(=O)(=O)Nc2ccc3c(c2)CC(=O)N([C@H](C)CO)C[C@@H](C)[C@@H](CN(C)Cc2ccc(C(=O)Nc4ccccc4N)cc2)O3)cc1` gave T cruzi growth 59, Pf Dd2 inh -86* and C diff growth 2.
`COc1ccc2c3c([nH]c2c1)[C@H](CO)N(C(=O)CN(C)C)CC31CCN(CC2CCCCC2)CC1` gave Pf Dd2 inh -89* and C diff growth 7.
Screening O=C(NC1CCCCC1)N[C@@H]1CC[C@@H](CCNS(=O)(=O)c2ccccc2)O[C@@H]1CO returned T cruzi growth 40, Pf Dd2 inh -28 and C diff growth -1.
Screening C[C@@H]1CCCCO[C@@H](CN(C)Cc2ccc(Cl)c(Cl)c2)[C@H](C)CN([C@H](C)CO)C(=O)c2cc(NC(=O)c3ccccc3)ccc2O1 returned Pf Dd2 inh -81* and C diff growth 10.
